This passage reports PBM binding z-score results from the supplement of paper PMC6555819.

What all share (experiment): PBM binding z-score (relative to random genomic background probes); higher = stronger binding; sequences stand for … in GC…GCGATTGACAGCGTAGAATGAAGG
The subject of experiment [1] is RARb homodimer (NR concentration 270 nM). In short, it runs like this:
(§1)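 Binding buffer was PBS pH 7.4 with 2% milk, 0.02% Triton X-100, 1 mM DTT, 0.2 mg/mL BSA and 0.4 mg/ml salmon testes DNA. In it, ligand-free nuclear receptor dimers were incubated 1 h on custom Agilent 4×180K protein-binding microarrays carrying double-stranded probes. Antibodies against each partner (one per run) detected binding, and z-scores were calculated against random background probes after regression normalization of scanned fluorescence.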

Experiment [2] deals with RARg:RXRa (NR concentration 270 nM, RXRa partner concentration 90 nM). Put shortly:
as §1

Experiment [3] has as its system RARg homodimer (NR concentration 270 nM). In short, it runs like this: as §1
Experiment [4] concerns RXRa DBDmut IVT, anti-RXR (DBD mutation: RXRa K156A/R161A, NR concentration 90 nM). In short, it runs like this: as §1
The subject of experiment [5] is RXRa homodimer (NR concentration 180 nM). In short, it runs like this: as §1
The test system of experiment [6] is THRa:RXRa (NR concentration 90 nM, RXRa partner concentration 90 nM). In short, it runs like this: as §1
The subject of experiment [7] is THRa homodimer (NR concentration 90 nM). Put shortly: as §1
Experiment [8] concerns VDR homodimer (NR concentration 270 nM). Put shortly:
as §1

TGTCAAAGTTCATAGGTAACGTAAGTATCCACAC: the PBM binding z-score in experiment [1] came to 3.62; in experiment [2], 5.31; in experiment [3], 5.2; in experiment [4], 4.28; in experiment [5], 5.16; in experiment [6] it was 2.58. Also, the PBM binding z-score in experiment [7] was -0.00989; in experiment [8], 4.46.
For CGAACTAGATCATTGACAGGACAGTGAATAGTAA, the PBM binding z-score in experiment [1] stood at 0.278; in experiment [2] it was 0.201; in experiment [3], 0.25; in experiment [4], 0.0168; in experiment [5] it was 0.337; in experiment [6], 0.239. The PBM binding z-score was 0.557 in experiment [7] and 0.205 in experiment [8].
In the case of TCATATAGTTAATACAGGTGAAAGTCGGCATCTA, the PBM binding z-score was 0.692 in experiment [1]; 0.857 in experiment [2]; 0.789 in experiment [3]; 2.12 in experiment [4]; 1.2 in experiment [5]; 1.02 in experiment [6]. Moreover, the PBM binding z-score in experiment [7] came to 0.515; in experiment [8], 0.657.
For ACTATTTGGTCAGCTGAGGTCACACACAATTCGG, the PBM binding z-score in experiment [1] came out at 4.69; in experiment [2], 4.24; in experiment [3], 4.48; in experiment [4] it was 2.02; in experiment [5], 4.4; in experiment [6] it was 5.09. For the same sequence, the PBM binding z-score in experiment [7] was 5.11; in experiment [8], 3.67.
For CCGACTGGGGCAGAAAGCTTACCATACCATCCGG, the PBM binding z-score was -0.46 in experiment [1]; -0.395 in experiment [2]; -0.221 in experiment [3]; -0.744 in experiment [4]; -0.422 in experiment [5]; -0.808 in experiment [6]. The PBM binding z-score was -0.889 in experiment [7] and -0.719 in experiment [8].
Regarding TCAGACAGGTGAAGGTAACTCATGTACGCAGTCG, the PBM binding z-score was 0.741 in experiment [1]; 0.76 in experiment [2]; 0.656 in experiment [3]; 1.32 in experiment [4]; 1.02 in experiment [5]; 0.677 in experiment [6]. Also, the PBM binding z-score in experiment [7] was found to be 0.193; in experiment [8], 0.0395.
On to CCCACTGGGCCACGAAAGGTCATTGATTCAGTGA, for which the PBM binding z-score was 4.6 in experiment [1]; 4.7 in experiment [2]; 4.33 in experiment [3]; -0.145 in experiment [4]; 4.87 in experiment [5]; 4.11 in experiment [6]. The PBM binding z-score was 1.09 in experiment [7] and 2.4 in experiment [8].
Regarding CCAGAAAGGTGAGAAGGTAACTCAGCCTCGATTA, the PBM binding z-score in experiment [1] was determined as 1.43; in experiment [2], 2.36; in experiment [3], 1.91; in experiment [4], 0.256; in experiment [5], 1.53; in experiment [6], 0.725. Also, the PBM binding z-score in experiment [7] was 0.0189; in experiment [8] it was -0.238.
For the sequence CGGACTAGGTCATCCAGGACAGTGAATACATTGA, the PBM binding z-score came to 2.76 in experiment [1]; 3.66 in experiment [2]; 4.36 in experiment [3]; 1.7 in experiment [4]; 2.43 in experiment [5]; 3.48 in experiment [6]. Moreover, the PBM binding z-score amounted to 1.79 in experiment [7] and 1.59 in experiment [8].
Take GCTCGGAGGACAAGGTCAGAGCCTTGTCCGTAGA: the PBM binding z-score in experiment [1] came to 2.82; in experiment [2], 3.32; in experiment [3], 3.39; in experiment [4] it was 0.219; in experiment [5], 2.81; in experiment [6] it was 2.78. Further, the results for the PBM binding z-score in experiment [7] and in experiment [8] were 1.01 and 0.502, respectively.
For CCTCGGAGGACATAAGGTCAGAGCTGTCCGCTTT, the PBM binding z-score was 3.89 in experiment [1]; 3.93 in experiment [2]; 3.55 in experiment [3]; 0.965 in experiment [4]; 2.31 in experiment [5]; 3.91 in experiment [6]. Besides, the PBM binding z-score in experiment [7] came out at 2.81; in experiment [8] it was 1.01.
As for GCTCGGAGGACAACGTCAGAGCTTTGTCCGTAGA, the PBM binding z-score in experiment [1] is -0.35; in experiment [2], -0.399; in experiment [3], 0.158; in experiment [4], 0.00939; in experiment [5] it was -0.87; in experiment [6], 0.242. For the same sequence, the PBM binding z-score in experiment [7] is -0.468; in experiment [8], -0.803.
With GCTTACGGGTCAAACGTTATAGCATGAATAGAAT, the PBM binding z-score came to 2.24 in experiment [1]; 4.8 in experiment [2]; 4.42 in experiment [3]; 2.47 in experiment [4]; 5.6 in experiment [5]; 2.24 in experiment [6]. Besides, the PBM binding z-score in experiment [7] is -0.707; in experiment [8], 1.11.
For GACACAGGGTCAAGGCCAGAGTACGCGTATTGAT, the PBM binding z-score was 3.64 in experiment [1]; 5.52 in experiment [2]; 5.02 in experiment [3]; 2.59 in experiment [4]; 6.19 in experiment [5]; 3.64 in experiment [6]. For the same sequence, the PBM binding z-score in experiment [7] amounted to 0.875; in experiment [8], 2.13.
